# Pf growth 96h: P. falciparum growth inhibition at 96 hour, primary screen for plastid delayed-death inhibitors; P. falciparum luciferase reporter growth, 96 h; Potency, µM (titrated, usually from 28.7 µM), inactives show at the highest dose activity change, negative = inhibition, actives largely listed as inhibitors; actives 6.9% (n = 320,000); AID 504834; also: potency is read from the fitted curve at half-maximal effect; % is scaled to controls: 0 for no effect and ±100 for the full control effect
#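 Infected RBCs, 2% Hct / 0.05% parasitemia final; luciferase-reporter P. falciparum; cpd 96 h, 37 C, 5% CO2; luciferase detection reagent; luminescence.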
# Shiga inhibitor: Shiga toxin inhibition | Vero cells, Shiga toxin protein synthesis inhibition reporter | inhibition, % at 38.7 µM | actives 9.2% (n = 290,000) | AID 2315; in the data active = inhibition mostly above about 28%, no sharp cut-off; inactive = mostly below about 43%; also: 0% is about no effect
# CHX counter: counter-screen hit for Shiga toxin inhibitors, cycloheximide | cell reporter, cycloheximide protein synthesis inhibition counterscreen | max response, % | actives 12% (n = 300,000) | AID 2314; in the data active = max response mostly above about 13%, no sharp cut-off; inactive = mostly below about 14%; also: read at 38.3 µM for the half of the compounds with a filed dose; 0% is about no effect
# AMA1 RON2 block: inhibitors of Plasmodium falciparum AMA1-RON2 interaction; AlphaScreen AMA1-biotinylated RON2 peptide binding; Potency, µM (highest dose often 58.2 µM), inactives show at the highest dose activity change, negative = inhibition, most hits filed as inhibitors; actives 0.2% (n = 360,000); AID 720542;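 also: potency is read from the fitted curve at half-maximal effect; 0% = vehicle wells and -100% = peptide control; nearly all actives have a fitted effect of over 45% in size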
#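 AMA1 (3D7) with his tag at 25 nM final met compounds first, then biotinylated RON2 peptide at 25 nM; detection used donor plus acceptor beads, 10 µg/mL apiece, read by AlphaScreen after 30 min at room temperature.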
# HCV inh: inhibitors of hepatitis C virus infection; actives 3.4% (n = 340,000); Huh7.5.1 HCVcc-Cre infection, luciferase reporter, 44 h; AID 651820; Potency, µM (highest dose often 41.8 µM), for the others: top-dose activity change, negative = inhibition, most hits filed as inhibitors; also: potency is read from the fitted curve at half-maximal effect; % is scaled to controls: 0 for no effect and ±100 for the full control effect
#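 Whole-lifecycle infectious HCVcc-Cre system; cells 1,000/well, compound then virus (~0.5 moi) added 4 h after plating, 44 h culture. Luciferase read 15 sec following 15 min substrate incubation, room temp.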
# Pf growth 48h: P. falciparum growth inhibition at 48 hours (one generation) | P. falciparum luciferase growth in erythrocytes, 48 h | Potency, µM (highest dose often 28.7 µM), inactives show at the highest dose activity change, negative = inhibition, most hits filed as inhibitors | actives 5.9% (n = 310,000); also: potency is read from the fitted curve at half-maximal effect; % is scaled to controls: 0 for no effect and ±100 for the full control effect
#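 Read-out is firefly luciferase luminescence from an integrated reporter in P. falciparum, so falling signal marks reduced parasite growth. Infected erythrocytes were at 2% hematocrit and 0.1% parasitemia (final) in Albumax-supplemented RPMI 1640.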
# * hit, by the source's call; ? = inconclusive; / = no result shown; [ ] = another dose, or the depositor's remark. Compounds with a hit are over-represented: about 21% of the library has one in this group of screens. Unless noted, calls follow the shape of the dose curve; as a rule, active = well fitted curve in the direction sought with a large enough effect; inconclusive = small, poorly fitted or top-dose-only effect, or another doubt; inactive = no such curve, though single readings can be large; an effect the other way counts as inactive or inconclusive.
SMILES,Pf growth 96h,Shiga inhibitor,CHX counter,AMA1 RON2 block,HCV inh,Pf growth 48h
Nc1ccc2oc(-c3ccccn3)nc2c1,10%,71*,34*,4%,-2%,237%
CCOC(=O)C1=C(N)Oc2cc(C)n(C)c(=O)c2C1c1ccncc1 (stereo not drawn),-1%[5.75 µM],22,-1,-4%,-2%,11%
CCOc1ccc2nc(NS(=O)(=O)c3cccs3)sc2c1,63%,/,-3,1%,29%,26%
O=C(CCl)Nc1c2c(nn1-c1ccccc1)CSC2,2.9µM*,-3,4,-1%,?,4.1µM*
C=CC(C)(C)c1[nH]cnc1/C=C1\NC(=O)C(C(C)C)NC1=O (stereo not drawn),2.1µM*,-3,-3,90%,?,?
Cc1cccc(NC(=O)c2ccc(S(=O)(=O)N3CCCCC3)cc2)c1,?,1,1,4%,-28%,-11%
CCOC(=O)C1=C(C)NC(=O)CC1c1cc(OC)c(OC)cc1Br (stereo not drawn),?,-5,-6,-10%,9%,0.47µM*
c1ccc2nc3c(nc2c1)c1ccccc1n3CCN1CCOCC1,/,42*,14,6%,?,?
Cc1ccc2c(c1)C(=O)C(=O)N2CCOc1ccccc1,2%,20,13,?,?,5%
CP(C)(=O)CCP(=O)(c1ccccc1)c1ccccc1,8%,2,-2,-12%,2%,17%
COC(=O)c1cn(C(=O)c2cc(Cl)ccc2Cl)c2ccccc12,13µM*,/,-2,-17%,-8%,21%
O=C(COc1ccc(S(=O)(=O)N2CCOCC2)cc1)Nc1ccc(Cl)c(C(F)(F)F)c1,-4%,-1,-4,5%,?,9.3µM*
CC(C)=CCC[C@](C)(O[C@@H]1O[C@H](CO[C@@H]2O[C@H](CO)[C@@H](O)[C@H](O)[C@H]2O)[C@@H](O)[C@H](O)[C@H]1O)C1CC[C@]2(C)C1C(=O)CC1[C@@]3(C)CC[C@H](O[C@H]4O[C@@H](CO)[C@H](O)[C@@H](O)[C@@H]4O)C(C)(C)C3CC[C@]12C (stereo partly drawn),/,/,/,0%,14%,/
CCOc1ccc2nc(C)cc(Nc3cccc([N+](=O)[O-])c3)c2c1,1µM*,-26,-11,-7%,?,1.7µM*
CSc1ncccc1C(=O)OCC(=O)N(C)Cc1ccc(C)cc1,/,/,/,11%,/,/
Cc1cc(C)n(-c2nc3c(c(=O)[nH]c(=O)n3C)n2C)n1,0%,25,-1,0%,10%,38%
Cc1cc(C=O)c(O)cc1O,24%,-7,-2,42%,14%,63%
CCCC[C@H](CN[C@@H](CNC)[C@H](C)CC)NCCC12CCC(CC1)C2,2.6µM*,-3,1,126%,?,?
COc1ccc(-c2nnc(SCC(=O)O)n2Cc2ccccc2)cc1,7.4µM*,0,-2,-11%,11%,6%
COc1cccc(CN(C(=O)Cc2c[nH]c3ccccc23)C(C(=O)NC2CCCCC2)c2ccc(C)o2)c1 (stereo not drawn),?,9,8,-7%[2.32 µM],?,13µM*
c1ccc2[nH]c(NN=C3CCCCCC3)nc2c1,?,110*,44*,17%,-1%,?
N#Cc1cnc(SCC(=O)c2ccccc2)nc1N,/,18,11,4%,8%,10µM*
CC(C)n1nnnc1C1c2ccccc2C(=O)N1Cc1ccccc1 (stereo not drawn),/,/,/,6%,/,/
C(=N\N1CCN(c2ccccn2)CC1)/c1cccc2ccccc12,16%,43*,17*,14µM*,?,29%
N#CC1c2ccccc2C=CN1C(=O)N(c1ccccc1)c1ccccc1 (stereo not drawn),/,/,/,-28%,?,/
O=C1CCCc2oc3c(cc(NS(=O)(=O)c4ccc5c6c(cccc46)C(=O)N5)c4ccccc43)c21,12µM*,13,12,-15%,?,?
O=C(NOC(=O)c1c(F)cccc1Cl)c1ccc(Cl)c(Cl)c1,16%,46*,30*,12%,33%,/
COC(=O)c1c(NC(=O)CC2SC(N)=NC2=O)sc(C)c1C (stereo not drawn),?,-10,-4,-7%,-4%,7%

# Assay outcomes (PubChem)
